High-throughput results from PubChem BioAssay.
EPAC2 antagonist: EPAC2 (human) antagonism. Potency, µM (highest dose often 114 µM), inactives show top-dose activity, negative = inhibition, most hits filed as inhibitors. 360,000 tested, 0.18% active. EPAC2 GEF exchange of Rap1B-BODIPY-GDP, fluorescence. Q8WZA2; also: % is scaled to controls: 0 for no effect and ±100 for the full control effect; nearly all actives have a fitted effect of over 45% in size
Target sequence (Q8WZA2 whole entry, looked up): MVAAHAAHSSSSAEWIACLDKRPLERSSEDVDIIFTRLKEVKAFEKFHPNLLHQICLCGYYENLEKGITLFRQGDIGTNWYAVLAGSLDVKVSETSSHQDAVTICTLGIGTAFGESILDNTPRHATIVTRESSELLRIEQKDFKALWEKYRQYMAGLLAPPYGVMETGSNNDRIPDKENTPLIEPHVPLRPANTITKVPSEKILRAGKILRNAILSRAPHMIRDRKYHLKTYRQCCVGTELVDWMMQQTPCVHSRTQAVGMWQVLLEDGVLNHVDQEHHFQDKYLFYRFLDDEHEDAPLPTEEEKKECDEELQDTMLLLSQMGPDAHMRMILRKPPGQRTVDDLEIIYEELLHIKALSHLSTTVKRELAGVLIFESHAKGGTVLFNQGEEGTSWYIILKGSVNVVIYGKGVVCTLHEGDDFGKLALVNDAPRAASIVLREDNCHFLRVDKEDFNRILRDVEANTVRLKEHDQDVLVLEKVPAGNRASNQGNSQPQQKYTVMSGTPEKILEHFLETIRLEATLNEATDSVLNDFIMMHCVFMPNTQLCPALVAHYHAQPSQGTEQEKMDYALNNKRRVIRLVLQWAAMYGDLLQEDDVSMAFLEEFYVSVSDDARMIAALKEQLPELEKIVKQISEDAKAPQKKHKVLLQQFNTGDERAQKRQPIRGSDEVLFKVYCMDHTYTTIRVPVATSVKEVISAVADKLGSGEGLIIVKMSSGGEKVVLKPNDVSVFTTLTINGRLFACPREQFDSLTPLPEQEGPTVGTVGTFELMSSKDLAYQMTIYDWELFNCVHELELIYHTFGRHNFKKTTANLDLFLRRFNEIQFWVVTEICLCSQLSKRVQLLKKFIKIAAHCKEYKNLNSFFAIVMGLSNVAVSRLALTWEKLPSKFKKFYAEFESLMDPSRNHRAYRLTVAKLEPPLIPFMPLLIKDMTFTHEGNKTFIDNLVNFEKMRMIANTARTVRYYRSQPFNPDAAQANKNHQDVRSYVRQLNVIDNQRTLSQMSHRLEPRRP
EPAC1 agonist: agonists of human EPAC1 | O95398 | EPAC1 agonist qHTS, biochemical assay; response scale: 100% = response to 6.5 mM cAMP | Potency, µM (doses to about 154 µM), inactives show top-dose activation, actives largely listed as activators | 360,000 tested, 0.073% active | AID 720707; also: nearly all actives have a fitted effect of over 60% in size
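Read-out is the fluorescence drop as BODIPY-GDP leaves Rap1B (480 nm excitation, 540 nm emission), recorded every 5 minutes over 30 minutes. Reactions held 100 nM EPAC1, 250 nM Rap1B–BODIPY-GDP and 50 uM GDP, with 6.5 mM cAMP setting full activation.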
BRCA1 expr act: activators of BRCA1 expression; AID 624202; 380,000 tested, 1.1% active; MCF7-BRCA1-FFLuc reporter, luminescence, 48 h; response scale: scaled: vehicle 0%, 10 µM genistein 100%; Potency, µM (titrated, usually from 46.1 µM), for inactives: at the top dose activation, most hits filed as activators; also: nearly all actives have a fitted effect of over 80% in size
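Using MCF7 cells harboring a BRCA1 firefly luciferase reporter, plated 2 h before compound pinning, the screen measured luminescence after 48 h incubation. Responses were normalized to DMSO and 10 microM genistein, then fitted for concentration-effect.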
EPAC2 ag: activates human EPAC2 exchange factor | Q8WZA2 | EPAC2 activation, biochemical qHTS; response scale: 100% = 6.5 mM cAMP response | Potency, µM (doses to about 154 µM), for the others: at the top dose activation, most hits filed as activators | 360,000 tested, 0.079% active; also: nearly all actives have a fitted effect of over 50% in size
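Nucleotide exchange monitored as fluorescence drop when BODIPY-GDP leaves Rap1B. Reaction: 100 nM EPAC2, 250 nM RAP1B-BODIPY-GDP, 50 uM GDP, room temperature, kinetic read over 30 min. Activity expressed relative to 6.5 mM cAMP.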
RGS4 inhibitor: inhibitors of human regulator of G protein signaling 4; P49798; 390,000 tested, 0.039% active; Potency, µM (titrated, usually from 114 µM), inactives show at the top dose activity change, negative = inhibition, hits mostly inhibitors; Transcreener GDP fluorescence polarization, RGS4-accelerated GTP hydrolysis; also: % is scaled to controls: 0 for no effect and ±100 for the full control effect; nearly all actives have a fitted effect of over 75% in size
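MLSMR compounds (23 nl, pin-transferred) preincubated 10 min at room temperature with a 500nM (2x) first reagent, then RGS4 at 900nM (2x) plus Transcreener GDP mix added; fluorescence polarization (620/688 nm) read before and after 90 min at 30 °C.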
EPAC1 antag: antagonists of human EPAC1 | EPAC1 GEF assay, Rap1b-BODIPY-GDP exchange fluorescence | Potency, µM (series often up to 115 µM), for inactives: at the highest dose activity change, negative = inhibition, most hits filed as inhibitors | 360,000 tested, 0.14% active;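 also: plate controls were vehicle for no effect and positive control for full effect; nearly all actives have a fitted effect of over 50% in size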
Numbers without * were called inactive; ? = inconclusive; . = not tested or not shown; [ ] = another dose, or the depositor's remark. Compounds with a hit are over-represented: about 1.3% of the library has one in this group of screens. Calls follow the shape of the dose curve; as a rule, active = well fitted curve in the direction sought with a large enough effect; inconclusive = small, poorly fitted or top-dose-only effect, or another doubt; inactive = no such curve, though single readings can be large; an effect the other way counts as inactive or inconclusive. Potency is read from the fitted curve at half-maximal effect.

SMILES	EPAC2 antagonist	EPAC1 agonist	BRCA1 expr act	EPAC2 ag	RGS4 inhibitor	EPAC1 antag
COc1ccccc1OCc1cc(C(=O)N2CCN(C)C(c3ccccc3)C2)no1 (configuration not stated)	-9%	13%	10µM*	10%	5%	-16%
CC(Nc1ccc(Br)cc1)C(=O)N/N=C/c1ccccc1OCc1ccccc1 (configuration not stated)	0%	-4%	-1%	1%	-32%	-4%
Cc1ccc(C(=O)N/N=C2\CCc3ccccc32)c(C)c1	0%	0%	?	4%	17%	-17%
Cc1ccc(NC(=O)C2CCN(S(=O)(=O)c3cccs3)CC2)cc1C	16%[57.1 µM]	-7%	-36%	-20%	4%	-22%
Cc1occc1C(=O)NCc1cccs1	16%[57.1 µM]	0%	-2%	12%	-1%	15%
O=C(NCc1ccccn1)Nc1cccc(Cl)c1	0%	4%	13µM*	8%	-2%	-9%
CCOC(=O)CCNC(=O)Nc1ccc2nc(C)n(Cc3cccc(Cl)c3)c(=O)c2c1	0%	-2%	1%	7%	-12%	3%
O=C(/C=C/c1ccc(-c2ccc(F)cc2)o1)N1CCCC1	-7%	8%	4µM*	2%	-2%	-13%
Cc1ccc(NC(=O)NNC(=O)c2cccs2)cc1	12%	-6%	38%	-5%	14%	7%
CCCCN1C(=O)/C(=C/C=C2\Oc3ccccc3N2CC)SC1=S	30%	?	-2%	32µM*	-17%	-14%
CCOC(=O)CN1C(=O)S/C(=C/c2ccc3c(c2)n(C)c(=O)n3C)C1=O	-3%	-4%	5µM*	-5%	-34%	-3%
O=C(/C=C/c1ccc2c(c1)OCO2)c1ccc[nH]1	?	1%	7.9µM*	2%	18%	?
C[C@H](NC(=O)[C@@H]1Cc2ccccc2CN1)C(=O)Nc1ccc2c(c1)OCCO2	-2%	-2%	-10%	5%	6%	-3%
CCN(CC)CCCCCCCCOC(=O)c1cc(OC)c(OC)c(OC)c1	21%	-1%	-7%	6%	?	9%
COc1cccc2c1NC(C(=O)O)C1CC=CC21 (configuration not stated)	15%	1%	-1%	4%	?	?
O=C(CNc1ccccc1)N/N=C/c1ccc2c(c1)OCO2	1%[57.1 µM]	-8%	23%	6%	?	1%
Cc1cccc(NC(=O)Cc2noc3ccccc23)c1	7%	2%	11µM*	6%	34%	-11%
CC(C)(C)C(=O)Nc1nnc(CCc2ccccc2)s1	-3%	-7%	4.5µM*	3%	-53%	-16%
Nc1nc(Nc2ccccc2)sc1C(=O)c1ccccc1	-17%	15%	-28%	4%	8%	-24%
N/C(=N\N=C\c1ccc(Br)o1)c1nonc1N	4%	19%	10µM*	10%	15%	-6%
O=c1[nH]c(=S)[nH]c2c1C(c1ccc(Br)cc1)c1c([nH]c(=S)[nH]c1=O)O2	1%	-7%	-45%	3%	?	35µM*
Cn1c(NCc2ccc(Cl)cc2)nc2ccccc21	3%	-5%	4.5µM*	-2%	-4%	-5%
Cc1nn(C)c(C)c1CNC(=O)Nc1ccc2c(c1)OCO2	6%	-8%	?	11%	-28%	20%
NC(=O)c1cccnc1Nc1cccc([N+](=O)[O-])c1	1%	9%	1.8µM*	-1%	-2%	8%
Cc1cc2ccccn2c1C(=O)c1ccc(Cl)c([N+](=O)[O-])c1	11µM*	4%	-27%	3%	13%	-10%
SMILES	EPAC2 antagonist	EPAC1 agonist	BRCA1 expr act	EPAC2 ag	RGS4 inhibitor	EPAC1 antag
O=C1c2ccccc2C(c2nnnn2Cc2ccccc2)N1CCc1c[nH]c2ccccc12 (configuration not stated)	75µM*	8%	47%	10%	.	-15%
CCC(CO)Nc1ccn2nc(-c3cc(OC)c(OC)c(OC)c3)cc2n1 (configuration not stated)	3%	-11%	-24%	11%	.	1%
CCOC(=O)[C@]12CCCC=C1N(CCC1=CCCCC1)C(=O)[C@H](CC(=O)N1CCCC1)C2	8%	-8%	.	0%	.	15%
Cc1ccc(C(=O)OCC(=O)c2ccc[nH]2)s1	-4%	7%	73%	6%	-9%[56.9 µM]	-9%
Cc1ccc(NC(=O)Nc2ccon2)cc1	4%	-6%	?	2%	-7%	22%
COC(=O)c1cc(C)[nH]c2c(C)cc3nc4ccccc4c3c12	-30%	14%	-46%	21%	18%	-21%
O=C(NCCCCNC(=O)c1ccc(F)cc1)c1ccc(F)cc1	-3%	-1%	-17%	-3%	24%	-13%
Cc1ccc(C(c2nc3ccccc3[nH]2)n2c(-c3ccccc3)nc3ccccc32)cc1 (configuration not stated)	-18%	0%	4.5µM*	5%	.	-8%
O=S(=O)(Nc1c(S(=O)(=O)c2ccccc2)c2nc3ccccc3nc2n1C1CCCCC1)c1ccccc1	?	4%	-37%	-3%	?	40µM*
CC1CCCN(c2ccc(C(=O)NCc3cccs3)cn2)C1 (configuration not stated)	0%	-5%	10µM*	15%	-6%	1%
O=C(N/N=C/c1ccc(F)cc1)c1cc(-c2ccco2)nc2ccccc12	10%	0%	-55%	-11%	?	79µM*
COc1ccc(C(CNC(=O)c2oc3ccc(OC)cc3c2C)N2CCCC2)cc1 (configuration not stated)	12%	-6%	-44%	10%	-29%	16%
COc1cccc(C2c3[nH]c4ccccc4c3CCN2Cc2ncc[nH]2)c1 (configuration not stated)	50µM*	6%	-46%	7%	4%	-4%
Cc1cc(NC(=O)COC(=O)c2ccc(NS(=O)(=O)c3ccc(C)c(C)c3)cc2)no1	-2%	16%	0%	9%	0%	-15%
COc1cc(CNc2ccc(O)cc2)cc(Br)c1OCc1ccccc1F	?	-1%	-49%	3%	?	28µM*
c1ccc2oc(-c3ccn[nH]3)cc2c1	-2%	0%	4.5µM*	19%	2%	11%
Cc1cc(NC(=O)C2CCCN(S(=O)(=O)c3cn(C)cn3)C2)ccc1Br (configuration not stated)	.	.	.	.	0%	.
Clc1ccc(-c2nnc(CCc3ccccc3)o2)c(Cl)c1	3%	7%	11µM*	5%	-14%	7%
CCOc1ccc2c(c1)C(c1ccc(C)o1)=NNC(c1ccncc1)=N2	-9%	-2%	-8%	-3%	-17%	-6%
CC1(C)CC(NCCN2CCN(C3=CC(=C(C#N)C#N)CC(C)(C)C3)CC2)=CC(=C(C#N)C#N)C1	5%	-8%	-40%	-1%	2%	6%
COc1ccc(C(=O)Cc2nnc(C)s2)c(OC)c1	5%	2%	11µM*	3%	7%	19%
Clc1ccccc1OCCn1nnc2ccccc21	5%	3%	11µM*	4%	16%	-14%
